Assay [1] has as its target T1, Aspartate--tRNA(Asp/Asn) ligase (Mycobacterium tuberculosis (strain ATCC 25618 / H37Rv)) (UniProt P9WFW3). Also: in the data most compounds retested in dose-response had high values.
T1 sequence (whole entry): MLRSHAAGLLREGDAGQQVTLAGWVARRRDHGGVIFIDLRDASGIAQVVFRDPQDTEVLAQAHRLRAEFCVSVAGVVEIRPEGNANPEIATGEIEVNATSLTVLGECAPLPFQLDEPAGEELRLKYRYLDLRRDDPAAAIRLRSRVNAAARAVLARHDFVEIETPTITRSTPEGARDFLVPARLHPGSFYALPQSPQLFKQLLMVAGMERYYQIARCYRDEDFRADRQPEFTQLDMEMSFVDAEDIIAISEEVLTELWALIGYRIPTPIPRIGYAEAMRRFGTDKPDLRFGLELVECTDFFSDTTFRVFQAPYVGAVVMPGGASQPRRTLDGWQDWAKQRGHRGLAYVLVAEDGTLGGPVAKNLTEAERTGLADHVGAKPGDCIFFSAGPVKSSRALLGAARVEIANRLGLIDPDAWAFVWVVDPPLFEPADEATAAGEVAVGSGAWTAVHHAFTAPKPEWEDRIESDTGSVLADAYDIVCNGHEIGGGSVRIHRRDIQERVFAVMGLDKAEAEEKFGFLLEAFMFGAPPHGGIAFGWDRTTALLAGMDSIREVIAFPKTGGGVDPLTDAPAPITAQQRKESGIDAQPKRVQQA
The experiment in a line: Assay for Asp RNA synthetase-1 from Mycobacterium tuberculosis. It is filed as functional. The arrangement: scale not given: direction of the effect not stated beside the values. The conditions noted are these: 30 µM.

Assay [2] addresses Shiga toxin 2 (Escherichia coli O157:H7) (UniProt P09385+P09386). The assay can be described thus: E. coli 0.157:H7 Shiga Toxin SOP - stx2 screening assay. The class given is functional. The arrangement: scale not given: direction of the effect not stated beside the values. The note with it: 30 µM.

As to `Cn1c(CN2CCOCC2)nnc1C1CCN(C(=O)C2CCCC2)CC1`, the Percent Effect in assay [1] is 1.73%; in assay [2], -33.5%.
The matching figures for `CCS(=O)(=O)N1CCC2(CC(=O)N(c3cccc(C)c3)C2)C1` (centres undefined): 2.82% and -11.5%.
For `CN(C)c1ccc(CNc2cncc(-n3cccn3)n2)cc1`, the Percent Effect is -4.37% in assay [1] and -28% in assay [2].
`Cc1cc(CN(C)C(=O)NC2CCN(Cc3ccccc3)C2)no1` (centres undefined): the Percent Effect in assay [1] is 2.94%; in assay [2], -10.9%.
With `O=C(C1CCOCC1)N1CCC2(CC1)CC(Oc1ccccc1)CO2` (centres undefined), the Percent Effect is -1.89% in assay [1] and 25.7% in assay [2].
For `COCCn1ccc(NC(=O)Nc2ccc(C(N)=O)c(F)c2)n1` the same measures were 2.25% and -3.67%.
The matching figures for `CCc1nc(C2CCCN2Cc2nc(CCOC)no2)no1` (centres undefined): 5.05% and -11.9%.
As for `NC(=O)c1cnn2c1NCC(CNCCCOc1ccccc1F)C2` (centres undefined), the Percent Effect was -0.278% in assay [1] and 17.4% in assay [2].
Regarding `CCN(Cc1ccc2c(c1)OCO2)C(=O)c1ccc(C)[nH]c1=O`, the Percent Effect was 0.522% in assay [1] and -16% in assay [2].
On to `Cc1nnc2n1CCN(C(=O)c1cn(-c3ccccc3Cl)nn1)C2`, for which the Percent Effect is -0.98% in assay [1] and -42.4% in assay [2].
On to `Cc1noc(C)c1C1CCCN1C(=O)CN1CC2(CCNCC2)OC1=O` (centres undefined), for which the Percent Effect in assay [1] was -0.658%; in assay [2] it was -21%.
The matching figures for `CCOC(=O)N1CCN(C(=O)c2sc(-c3ccc(F)cc3)nc2C)CC1`: -0.364% and 8.24%.
As to `Cc1cccc(C(=O)N2CCN(S(C)(=O)=O)[C@@H](C)C2)c1C`, the results for the Percent Effect in assay [1] and in assay [2] were -3.1% and -11.5%, respectively.
For `O=C(c1cnccn1)N1CCN2C[C@H](OCc3ccccn3)C[C@H]2C1`, the results for the Percent Effect in assay [1] and in assay [2] were 4.4% and -7.9%, respectively.
As to `CCCC1(CO)CCCN(c2ncccc2F)C1` (centres undefined), the Percent Effect in assay [1] is 0.836%; in assay [2], -7.35%.
`CCOc1ccc(NC(=O)c2cnc(N3CCCC3)nc2C)cc1`: the results for the Percent Effect in assay [1] and in assay [2] were -4.56% and -10.5%, respectively.
For `C[C@@H]1CN(C(=O)c2ccsc2)C[C@]12CCN(c1ccsc1)C2=O` the same measures were -1.75% and 1.46%.

(Values after ChEMBL document CHEMBL3988442, “University of Dundee, Small-Polar-MMV Screening Library” (2021).)
